Screens (PubChem BioAssay)
Shown are actives, neighbours in structure and some others; about 17% of the full set was active somewhere.
DT40 TDP1 no CPT: qHTS for Inhibitors of human tyrosyl-DNA phosphodiesterase 1 (TDP1): qHTS in cells in absence of CPT. AID 686978, 2013. Potency, µM (titrated, usually from 46.2 µM), inactives show at the top dose activity change, negative = growth inhibition, actives largely listed as inhibitors. DT40 Tdp1-/- hTDP1 cells, no CPT, ATP luminescence, 48 h. actives 15% (n = 420,000); also: % is scaled to controls: 0 for no effect and ±100 for the full control effect; nearly all actives have a fitted effect of over 55% in size
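Chicken DT40 Tdp1-/- cells complemented with human TDP1, screened without camptothecin (DMSO vehicle only), 400 cells/well. Compounds pin-transferred, cells incubated at 37 °C for at least 48 hr. Growth read as ATP-dependent luminescence (CellTiter-Glo, 30 min at RT).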
ATXN2 expr inh: Primary qHTS for Inhibitors of ATXN expression. HEK-293 ATXN2-luciferase reporter, luminescence, 24 h. Potency, µM (highest dose often 57 µM), inactives show at the highest dose activity change, negative = inhibition, most hits filed as inhibitors. actives 0.72% (n = 360,000). AID 1745845, 2022; also: % is scaled to controls: 0 for no effect and ±100 for the full control effect; nearly all actives have a fitted effect of over 55% in size
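ATXN2-luciferase reporter cells (luciferase flanked by upstream and downstream ATXN2 gene portions) were treated 24 h at 37 °C with compounds at up to 57 uM. SteadyGlo luminescence gave expression; GF-AFC fluorescence gave viability.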
HepG2 tox: qHTS for Inhibitors of TGF-b: Cytotox Counterscreen; actives 0.76% (n = 410,000); HepG2 CAGA-GFP viability, ATP luminescence, 18 h; Potency, µM (highest dose often 46.1 µM), for the others: at the highest dose activity change, negative = cytotoxicity, most hits filed as cytotoxic; AID 588856, 2011
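CellTiter-Glo luminescence gave cytotoxicity after 18 hours at 37 degrees C. The cells were HepG2 CAGA-GFP in 1% FBS DMEM, stimulated with 500 pg/mL TGF-beta after compound addition. %Activity was normalised to no-cell wells (complete cell-killing) and DMSO (no toxicity), and curves were fitted and classified.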
TGFb inhibitor: qHTS for Inhibitors of TGF-b; HepG2 CAGA-GFP TGF-b/SMAD3 reporter, GFP fluorescence, 18 h; TGF-beta stimulated, 500 pg/mL final; actives 1.2% (n = 410,000); Potency, µM (series often up to 46.1 µM), without a hit: at the top dose activity, negative = inhibition, usual class: inhibitors; also: % is scaled to controls: 0 for no effect and ±100 for the full control effect; nearly all actives have a fitted effect of over 65% in size
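Cell-based qHTS in HEPG2 carrying a CAGA-GFP Smad reporter; compounds added before 500 pg/mL final TGF-beta, 18 h incubation at 37 degrees C, GFP fluorescence quantified per cell by imaging cytometry.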
S2 tox: Viability Counterscreen for Primary qHTS for Inhibitors of ATXN expression; S2 cells (HEK-293 line with an ATXN2-luciferase reporter) viability, CellTiter-Fluor protease fluorescence, 24 h; Potency, µM (series often up to 56.7 µM), hits mostly cytotoxic; actives 0.49% (n = 400,000); AID 651635, 2014; also: nearly all actives have a fitted effect of over 40% in size
DT40 TDP1 CPT: qHTS for Inhibitors of human tyrosyl-DNA phosphodiesterase 1 (TDP1): qHTS in cells in presence of CPT | chicken DT40 Tdp1-/-;hTDP1 cells + 20 nM CPT, ATP luminescence, 48 h | Potency, µM (top dose mostly 46.2 µM), for inactives: at the highest dose activity change, negative = growth inhibition, usual class: inhibitors | actives 12% (n = 420,000) | AID 686979, 2013; also: % is scaled to controls: 0 for no effect and ±100 for the full control effect; nearly all actives have a fitted effect of over 55% in size
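Cell growth measured by CellTiter-Glo luminescence after a minimum 48 h, 37 C compound exposure with 20 nM CPT in Tdp1-knockout DT40 cells stably expressing hTDP1, seeded 400/well; qHTS titration format.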
* = called active by the depositor; i = inactive; ? = inconclusive; / = no result shown; [ ] = remark or other dose. Calls follow the shape of the dose curve; as a rule, active = well fitted curve in the direction sought with a large enough effect; inconclusive = small, poorly fitted or top-dose-only effect, or another doubt; inactive = no such curve, though single readings can be large; an effect the other way counts as inactive or inconclusive. Potency is read from the fitted curve at half-maximal effect.

SMILES	DT40 TDP1 no CPT	ATXN2 expr inh	HepG2 tox	TGFb inhibitor	S2 tox	DT40 TDP1 CPT
CCOc1ccc(S(=O)(=O)NCc2ccccn2)cc1NC(=O)c1ccccc1F	0.651µM*	-8.1%	2.0%	13.1%	i	0.651µM*
O=C(NCc1ccc(F)cc1)C1CCCN(S(=O)(=O)c2cccc3nonc23)C1 (stereo not given)	10.8%	-6.0%	-14.1%	1.8%	i	1.0%
O=C(Cn1cccn1)N1CCOc2c(cc(-c3ncc(C(F)(F)F)cc3Cl)cc2OCC2CCCO2)C1 (stereo not given)	-17.3%	/	/	/	i	-15.5%
Cc1[nH]nc(C(=O)NN=Cc2ccccc2Cl)c1N=NN(C)C	6.51µM*	0.2%	20µM*	10µM*	?	9.2µM*
COc1ccc(CN2CCC3(CC2)c2ccccc2[C@@H](NC(=O)c2ccsc2)[C@@H]3OC)cc1O	-16.7%	/	/	/	i	?
CSCCC(C(=O)Nc1c(C)cccc1C)n1c(-c2ccc(-c3ccccc3)cc2)nc2ccccc21 (stereo not given)	?	/	/	/	/	10.3µM*
COc1ccc(N2CCN(c3ccnc4cc(Cl)ccc34)CC2)cc1	18.4µM*	?	5.5%	11.5%	i	?
COc1cccc(OC)c1/C=C/C(=O)NC1CCCCC1	?	/	-4.5%	-2.7%	i	10.5%
Cc1nc(N/N=C/c2ccc(O)cc2O)cc(N2CCOCC2)n1	?	?	-38.8%	38.2%	i	?
COC(=O)C1=C(Nc2ccc(C)cc2)C=C(C)C(C(=O)OC)C1c1ccc(OC)cc1 (stereo not given)	25.9µM*	0.0%	-22.2%	0.1%	i	16.4µM*
COC1(c2cc(-c3ccccc3)nc(N)n2)CCCCC1	?	13.4%	4.1%	?	i	?
COc1ccc(NC(=O)CSCC(=O)Nc2cccc(S(=O)(=O)N3CCCCCC3)c2)cc1	-8.4%	-16.0%	-15.4%	18.1%	i	?
O=C(/C=C/c1ccc([N+](=O)[O-])cc1)NCCc1ccccc1	?	/	-3.8%	8.7%	i	?
CCc1ccc(NC(=O)CSc2nnnn2C)cc1	-11.0%	/	6.8%	5.7%	i	7.6%
Cc1csc(SCC(=O)Nc2cccc3nsnc23)n1	?	27.1%	-28.2%	19.9%	i	7.31µM*
O=C(Oc1ccc(OC(=O)N2CCCCC2)cc1)c1ccccc1	0.0461µM*	14.1%	-0.1%	1.6%	i	?
CCC(=O)N1CCc2cc(CNC(=O)c3ccc(F)cc3)ccc21	-24.1%	/	-37.0%	15.0%	/	-28.9%
c1cnc2nc3c4ccccc4c4ccccc4c3nc2c1	14.6µM*	-17.1%	-0.9%	21.8%	?	?
Cc1cccc(-c2noc(CN(C(=O)/C=C/c3ccccc3Cl)C(C)C)n2)c1	?	-11.8%	-9.2%	0.0%	i	18.4µM*
Cc1nc(Nc2cccc(C(C)O)c2)c2nnn(Cc3ccccc3F)c2n1 (stereo not given)	-19.4%	0.4%	10.1%	5.1%	i	-4.3%
